Measured values reported in PubChem BioAssay.
Values joined by “and” are separate entries in the source; they are usually repeats but may differ in a detail not shown here. Equal entries are not always repeated. Active and inactive are the calls of the source.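 Rule for the calls, unless noted: active = compounds whose cell count with miR-34 switched on is under 0.7 times the count with it off; inactive = the rest.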

Assays:
[1] = sensitizers of A549 cells to miR-34 induction, primary screen, imaging, A549 dox-inducible miR-34, nuclei and caspase counts (AID 1347080); conditions: A549 miR-34 inducible, Hoechst nuclei count, 48 h
[2] = survival rescue of mitochondrial mutant cells in low glucose, primary screen, MELAS cybrids, Rieske KO mouse fibroblasts, CellTiter-Glo (AID 1508586;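 active = mean z-score across replicates of 1.96 or higher in either the MELAS or the Rieske mutant cell line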;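 note: z relative to plate mean and SD of compound and empty wells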)
[3] = liver-stage malaria parasite growth inhibition, primary screen, cell-based, HepG2, luciferase luminescence, HepG2 viability (AID 624349; in the data active = parasite load remaining mostly below about 12%, no sharp cut-off; inactive = mostly above about 10%;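 note: 100% = mean of DMSO negative control wells on the same plate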); conditions: P. berghei liver stage in HepG2, luciferase luminescence, concentration not given here; parasite load remaining: stronger effect = lower value; viability: measured here: HepG2 viability without parasites
[4] = viability rescue of complex I mutant cybrids, primary screen, cell-based, galactose medium, ATP luminescence (AID 1645843;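 active = z-score of at least 1.8 in each of two replicates, scored against plate mean and spread of sample wells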;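 note: positive z means more ATP and so rescue of galactose-driven cybrid death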); conditions: complex I mutant cybrid cells, 72 h, stronger effect = higher value
[5] = hESC survival regulators, cell-based (AID 493140; call rule not given here;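 note: cells exposed to compounds for four days before counting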); conditions: human embryonic stem cell survival screen; stronger effect = higher value
[6] = target: Mitogen-activated protein kinase 7 (Homo sapiens) (UniProt Q13164); assay: ERK5 transactivation activators in reporter cells, primary screen, cell-based, HTS (AID 1508626;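 active = luciferase signal above three times the same-plate solvent-only control wells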;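 note: luciferase driven by Gal4-ERK5 fusion binding five Gal4 sites before minimal TATA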); conditions: HeLa Gal4-ERK5 transactivation, 18 h, at 5 µM, stronger effect = higher value
[7] = target: NAD(+) hydrolase SARM1 (Homo sapiens) (UniProt Q6SZW1); assay: SARM1 TIR NADase inhibitors, cell lysate, NAD-Glo luminescence (AID 1508614;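 active = compound whose remaining NAD level is above about 45 nM, limit read from the data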;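 note: higher remaining NAD means stronger inhibition of SARM1 NADase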); conditions: SAM-TIR HEK293T lysate NADase, at 1 µM, stronger effect = higher value
[8] = stronger effect = lower value, cell number ratio, induced over uninduced
[9] = measured here: relative caspase fold change +Dox/-Dox
[10] = measured here: total cells with miR-34 induction, stronger effect = lower value
[11] = measured here: total cells without miR-34 induction
[12] = MELAS cybrid survival, CellTiter-Glo 48 h, stronger effect = higher value
[13] = Rieske KO mouse fibroblast survival, CellTiter-Glo 72 h

Chain of Mitogen-activated protein kinase 7 (Homo sapiens) (Q13164 whole entry, looked up, the tested form may be a part): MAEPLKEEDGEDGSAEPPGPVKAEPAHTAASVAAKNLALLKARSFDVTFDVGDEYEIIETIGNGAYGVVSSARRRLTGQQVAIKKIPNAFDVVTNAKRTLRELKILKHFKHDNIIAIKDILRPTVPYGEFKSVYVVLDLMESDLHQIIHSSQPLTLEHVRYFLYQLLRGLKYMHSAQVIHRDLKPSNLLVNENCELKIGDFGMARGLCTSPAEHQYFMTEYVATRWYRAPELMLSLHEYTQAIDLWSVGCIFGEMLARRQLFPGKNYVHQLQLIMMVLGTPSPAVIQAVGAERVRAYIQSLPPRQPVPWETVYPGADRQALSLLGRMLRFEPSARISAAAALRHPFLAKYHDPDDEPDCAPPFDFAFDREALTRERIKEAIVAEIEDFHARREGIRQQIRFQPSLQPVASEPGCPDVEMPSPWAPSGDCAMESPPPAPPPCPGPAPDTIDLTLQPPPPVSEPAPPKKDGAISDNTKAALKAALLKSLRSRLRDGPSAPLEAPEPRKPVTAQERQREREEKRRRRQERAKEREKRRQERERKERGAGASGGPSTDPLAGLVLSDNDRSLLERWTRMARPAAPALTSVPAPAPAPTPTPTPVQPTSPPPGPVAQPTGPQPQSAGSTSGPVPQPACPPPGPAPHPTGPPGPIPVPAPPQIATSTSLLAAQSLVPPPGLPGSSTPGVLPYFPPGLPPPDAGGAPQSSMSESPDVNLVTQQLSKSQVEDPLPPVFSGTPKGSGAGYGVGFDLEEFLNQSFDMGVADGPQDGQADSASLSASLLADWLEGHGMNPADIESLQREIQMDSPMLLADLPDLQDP
Chain of NAD(+) hydrolase SARM1 (Homo sapiens) (Q6SZW1 whole entry, looked up): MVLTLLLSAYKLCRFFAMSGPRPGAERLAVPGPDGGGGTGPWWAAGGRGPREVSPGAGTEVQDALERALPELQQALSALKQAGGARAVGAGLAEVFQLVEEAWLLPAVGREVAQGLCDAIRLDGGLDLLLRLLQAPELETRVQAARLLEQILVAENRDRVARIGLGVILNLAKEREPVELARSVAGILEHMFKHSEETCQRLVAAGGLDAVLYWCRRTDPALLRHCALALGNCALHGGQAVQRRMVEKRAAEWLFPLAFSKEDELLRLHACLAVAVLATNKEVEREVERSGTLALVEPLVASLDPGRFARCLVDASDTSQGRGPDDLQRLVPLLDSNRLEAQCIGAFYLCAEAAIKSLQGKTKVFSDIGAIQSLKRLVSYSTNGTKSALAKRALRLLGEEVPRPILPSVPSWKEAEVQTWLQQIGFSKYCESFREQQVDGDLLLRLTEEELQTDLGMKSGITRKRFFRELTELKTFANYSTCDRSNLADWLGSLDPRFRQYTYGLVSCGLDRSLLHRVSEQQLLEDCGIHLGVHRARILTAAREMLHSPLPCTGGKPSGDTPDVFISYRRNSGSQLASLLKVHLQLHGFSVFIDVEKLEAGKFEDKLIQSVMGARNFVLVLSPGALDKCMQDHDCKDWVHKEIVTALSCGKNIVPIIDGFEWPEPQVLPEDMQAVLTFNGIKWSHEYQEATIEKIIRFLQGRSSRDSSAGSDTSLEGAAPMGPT

SMILES	fold change [1, 8]	fold change [1, 9]	cell count [1, 10]	cell count [1, 11]	z-score [2, 12]	z-score [2, 13]	fold change ([1]; stronger effect = lower value)	parasite load remaining [3]	viability [3] [%]	z-score [4]	survival [5]	luciferase signal [6]	remaining NAD [7]
O=C1CCC[C@@H]2[C@@H]3CCCN4CCC[C@H](CN12)[C@@H]34	0.961 (inactive)	1.02	9040	9410	-0.296 (inactive)	0.336	–	–	–	–	–	–	–
COC1=C[C@@H]2C3Cc4ccc(OC)c(O)c4[C@]2(CCN3C)CC1=O	–	0.909	8920	9970	-0.311 (inactive)	0.879	0.895 (inactive)	–	–	–	–	–	–
C[C@]12CCC(O)C[C@@H]1CC[C@@H]1[C@H]2CC[C@]2(C)C(=O)CC[C@@H]12 (stereo partly specified)	–	1.48	7540	8080	-0.116 (inactive)	-0.417	0.933 (inactive)	–	–	–	–	–	–
C[C@]12CCC(=O)C(O)=C1CC[C@@H]1[C@H]2CC[C@]2(C)C(=O)CC[C@@H]12	–	0.764	8100	9210	-0.345 (inactive)	0.332	0.879 (inactive)	–	–	–	–	–	–
N#CC(OC1OC(COC2OC(CO)C(O)C(O)C2O)C(O)C(O)C1O)c1ccccc1 (stereo unspecified)	–	1	6790	8280	-0.2 (inactive)	-0.452	0.82 (inactive)	–	–	–	–	–	–
O=c1ccc2cc(OC3OC(CO)C(O)C(O)C3O)c(O)cc2o1 (stereo unspecified)	0.961 (inactive)	0.851	9070	9440	-0.23 (inactive)	0.0251	–	–	–	–	–	–	–
C[C@H]1CN(C2CCC(C#N)(c3ccc(F)cc3)CC2)CC[C@@]1(C(=O)O)c1ccccc1 (stereo partly specified)	–	1.09	9640	11200	0.032 (inactive)	0.209	0.857 (inactive)	36.7% (inactive)	68	0.74 (inactive)	–	–	–
Cc1ccc(C(C)Nc2ncnc3sccc23)cn1 (stereo unspecified)	0.921 (inactive)	1.09	5250	5700	-0.723 (inactive)	-0.439	–	–	–	-0.4 (inactive)	–	–	–
Oc1ccc(C2(c3ccc(O)cc3)CCCCC2)cc1	–	0.41	7610	8350	-0.617 (inactive)	-0.22	0.911 (inactive)	–	–	-1.9 (inactive)	–	–	–
CC1=C(C(=O)Nc2ccccc2)SCCO1	–	0.79	8550	9880	0.971 (inactive)	-0.224	0.865 (inactive)	–	–	-0.385 (inactive)	–	–	–
CCc1cc2c(s1)-n1c(C)nnc1CN=C2c1ccccc1Cl	–	0.493	8260	8710	-0.248 (inactive)	-0.187	0.948 (inactive)	–	–	–	–	–	–
CC(C)(c1ccccc1)c1ccc(O)cc1	–	0.637	8850	9870	0.409 (inactive)	-0.32	0.897 (inactive)	–	–	0.62 (inactive)	–	–	–
COc1ccc(S(=O)(=O)N(CCO)c2ccccc2CN(C)CC=Cc2ccc(Cl)cc2)cc1	0.937 (inactive)	0.634	5210	5560	-0.474 (inactive)	-0.774	–	–	–	–	–	–	–
CC(=O)O[C@@]12CO[C@@H]1CC(O)[C@@]1(C)C(=O)C(O)C3=C(C)C(O)C[C@@](O)(C(OC(=O)c4ccccc4)[C@H]21)C3(C)C (stereo partly specified)	1 (inactive)	0.634	6370	6370	-0.382 (inactive)	1.02	–	–	–	–	–	–	–
Cc1sc2c(c1C)C(c1ccc(Cl)cc1)=NC(CC(=O)OC(C)(C)C)c1nnc(C)n1-2 (stereo unspecified)	–	0.485	5260	5520	0.154 (inactive)	-3.85	0.954 (inactive)	–	–	–	–	–	–
CN(C)C1C(=O)C(C(N)=O)=C(O)[C@@]2(O)C(=O)C3=C(O)c4c(O)cccc4[C@@](C)(O)[C@H]3C(O)[C@@H]12 (stereo partly specified)	0.897 (inactive)	0.837	7930	8840	-0.21 (inactive)	0.479	–	–	–	–	–	–	–
CC1CC[C@@]2(OC1)O[C@H]1C[C@H]3[C@@H]4CC=C5CC(O[C@@H]6OC(CO)C(O[C@@H]7OC(C)C(O)C(O)C7O)C(O)C6O[C@@H]6OC(C)C(O)C(O)C6O)CC[C@]5(C)[C@@H]4CC[C@]3(C)[C@@H]1C2C (stereo partly specified)	0.658 (active)	1.39	1180	1800	2.01 (active)	-1.08	–	–	–	–	–	–	–
C/C=C/N1CC[C@]23CCCC[C@H]2[C@H]1Cc1ccc(O)cc13	–	1.04	9380	10400	-1.07 (inactive)	-0.504	0.904 (inactive)	46.3% (inactive)	104	0.26 (inactive)	–	–	–
C=CCN1CC[C@]23c4c5ccc(O)c4O[C@H]2/C(=N/N=C2\CC[C@@]4(O)[C@H]6Cc7ccc(O)c8c7[C@@]4(CCN6CC=C)[C@H]2O8)CC[C@@]3(O)[C@H]1C5	–	1.27	7760	9820	-0.547 (inactive)	-0.931	0.791 (inactive)	8.58% (inactive)	59	-1.6 (inactive)	–	–	–

SMILES	fold change [1, 8]	fold change [1, 9]	cell count [1, 10]	cell count [1, 11]	z-score [2, 12]	z-score [2, 13]	fold change ([1]; stronger effect = lower value)	parasite load remaining [3]	viability [3] [%]	z-score [4]	survival [5]	luciferase signal [6]	remaining NAD [7]
CC[C@@]1(O)C(=O)OCc2c1cc1n(c2=O)Cc2cc3c(O)cccc3nc2-1	–	0.873 and 1	1030 and 1460	1100 and 1430	-1.16 (inactive)	-0.93	0.938 (inactive) and 1.02 (inactive)	25.4% (inactive)	34	-2.13 (inactive)	–	–	–
C1CCN(C2CCNCC2)CC1	0.919 (inactive)	0.5	8270	9000	-1.03 (inactive)	0.0453	–	–	–	0.44 (inactive)	–	–	–
CC(=O)O[C@H]1CC[C@@]2(C)C(=CC[C@@H]3[C@@H]2CC[C@]2(C)C(=O)CC[C@@H]32)C1	–	1.2	9250	10400	0.711 (inactive)	-0.302	0.892 (inactive)	73.2% (inactive)	93.1	–	0.583 (inactive)	56 AU (inactive)	–
CN1C2CCC1CC(=O)C2	0.86 (inactive)	0.54	8780	10200	0.543 (inactive)	-0.508	–	–	–	0.545 (inactive)	–	–	–
CC(=Cc1csc(C)n1)C1CC2O[C@]2(C)CCCC(C)C(O)C(C)C(=O)C(C)(C)C(O)CC(=O)O1 (stereo partly specified)	1.08 (inactive)	0.662	1610	1500	1.69 (inactive)	-0.237	–	–	–	–	–	–	–
N#Cc1cnn(-c2ccc(Cl)cc2)c1N	–	1.03	8030	9420	-0.167 (inactive)	-0.085	0.852 (inactive)	–	–	0.29 (inactive)	–	–	–
C=CC(C)(C)c1cc2cc3c(cc2oc1=O)OC(C(C)(C)O)C3 (stereo unspecified)	0.846 (inactive)	0.587	5210	6170	-1.27 (inactive)	0.752	–	–	–	-2.66 (inactive)	–	–	–
NCCc1ccc(S(N)(=O)=O)cc1	–	0.315	9210	10400	-0.0994 (inactive)	0.0645	0.884 (inactive)	–	–	0.495 (inactive)	–	–	–
NC(CC(=O)N1CCn2c(nnc2C(F)(F)F)C1)Cc1cc(F)c(F)cc1F (stereo unspecified)	0.922 (inactive)	0.671	9670	10500	-0.323 (inactive)	0.499	–	–	–	–	–	–	–
CN1C[C@H](C(=O)N[C@]2(C)O[C@@]3(O)[C@@H]4CCCN4C(=O)[C@H](Cc4ccccc4)N3C2=O)C=C2c3cccc4[nH]cc(c34)C[C@H]21	–	1.34	8820	10200	-0.409 (inactive)	-0.32	0.866 (inactive)	33.4% (inactive)	106	1.08 (inactive)	–	80 AU (inactive)	10 nM (inactive)
C=C[C@H]1CN2CCC1C[C@H]2C(O)c1ccnc2ccccc12 (stereo partly specified)	0.935 (inactive)	0.691	8540	9140	-0.21 (inactive)	0.792	–	–	–	–	–	–	–
Cc1nc(-c2ccccn2)nc(NCCc2ccccc2)c1Cl	–	0.693	3090	3170	-0.0148	3.58	0.975 (inactive)	–	–	-2.29 (inactive)	–	–	–
Clc1ccc(C(Cn2ccnc2)OCc2ccc(Sc3ccccc3)cc2)c(Cl)c1 (stereo unspecified)	0.851 (inactive)	0.891	6850	8050	-0.265 (inactive)	0.16	–	–	–	–	–	–	–
C=C1C[C@@H]2[C@@H](CC[C@@]3(C)C(=O)CC[C@@H]23)[C@@]2(C)C=CC(=O)C=C12	–	1.02	7640	7540	-0.495 (inactive)	0.156	1.01 (inactive)	–	–	–	–	–	–
O=C1C[C@@H]2OCC=C3CN4CC[C@]56c7ccccc7N1[C@H]5[C@H]2[C@H]3C[C@H]46	–	1.24	10000	10800	0.997 (inactive)	0.445	0.929 (inactive)	96.5% (inactive)	226	0.365 (inactive)	–	48 AU (inactive)	10 nM (inactive)
C=CC[C@@]1(O)CC[C@H]2[C@@H]3CCC4=CC(=O)CCC4=C3C=C[C@@]21C	0.88 (inactive)	0.451	7350	8350	-0.295 (inactive)	-0.164	–	–	–	–	–	–	–
Oc1ccc2c3c1O[C@H]1c4oc5ccccc5c4C[C@@]4(O)[C@@H](C2)N(CC2CC2)CC[C@]314	–	0.462	9980	10900	-0.602 (inactive)	0.281	0.915 (inactive)	33.1% (inactive)	94	-0.095 (inactive)	–	–	–
COc1cc(-n2c(=S)[nH]c3ccccc3c2=O)c(Cl)cc1Cl	–	0.323	6620	7540	0.632 (inactive)	1.12	0.878 (inactive)	–	–	–	–	–	–
